test system: RARb:RXRa (NR concentration 270 nM, RXRa partner concentration 90 nM); assay: PBM binding z-score (relative to random genomic background probes); higher = stronger binding; sequences stand for … in GC…GCGATTGACAGCGTAGAATGAAGG
Outline: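 On custom Agilent 4×180K arrays, double-stranded probes with 34-nt variable regions carried direct-repeat seeds, single-nucleotide variants, half-site ablations or random human genomic background. Ligand-free nuclear receptor dimers were applied for 1 h, and binding was read with antibodies against each partner (one per run). Binding z-scores come from regression-normalized fluorescence, with the random background probes as reference.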

Sequence | PBM binding z-score
TCTCGGAGGACACGAAGGTCAGAGCCTTCCAGAG | 3.33
ACAGACAGGTGAGTGAAGGTAACGCAGCTGGACG | 0.702
AGTCAAAGTTCAGGACGAGGTATCGTAAAGCACG | 4.09
TCTAGTTGGTCACGGCGGTCACACACGACGGGTA | 2.52
ACTGACGGGTCAACGAGGTTATAGCACGCGTATA | 3.87
TCGAGTAGGTTAGGGGCAATCAGAATGGCGTCGA | 1.19
AGAATGAGGTTAAGATCAGCGAAACAGAATACAT | 1.83
TCAGACAAGTGAAGGTAACTCAGGTACGCAGTCG | 0.197
ACTATTAGTTGACTTAGGGCAACCGCTACGACGC | 0.745
ATGTGTAGGTTAAGGGTCATTCAGGTTGGTTCGC | 3.91
CAAACTCGGTCACGAAAGGTCAAAGTCGAATGAC | 5.02
ATATATAGGTTACATCCGGGTCATTCAGGCTATG | 2.51
AGAATGAGGTTACCAAAGATCATGGAAACGCTTG | 2.11
TTACCAAGCTGAAAGGTCGTTGATGCACGCCTTG | 1.36
CTCGAAAGGTCGTGCTCAGCTGAGTATACCAAAC | 3.72
ACCGAAAGGTCGACGAGGTGAGTATACACCGTTT | 4.19
AGCATGAGGTTATTAAGATCAGGGAATTGCGGTC | 1.45
AGAACGAGGGCAATGATTTGATAGCACGGGTGGC | 1.95
TCATATAGGTAATACAGGTGACAGTCGGCATCTA | 0.683
CCTAGCAGGCCAATCTGGGCCACTCAAGGCTTGA | 0.0812

Sequence | PBM binding z-score
CCAAACAGGTGAGAAGGTAACTCAGCCTCGATTA | 0.534
GTTAGTTGGTCAGTAAAAGGTCACACACCGGTCG | 4.39
TCATATAGGTAAATGCTAGGGGAAAGTCCGATCT | 0.327
CCTTACGGTTCACTCCAGGTTATAGCATCGGAGT | 1.29
ACTAGCAGGCCAAGTTTGGGTCTCTCAAACAAAG | 0.382
TCGACTAGGTTAGTCGGGGCATTCAGCCAACATA | 0.662
ATCTCTAGGTAACGAAGTTCAGTGAATGCCGAAC | 1.14
CATACAGGGTCAGCCAGGCCAGAGTAGGGACGGC | 4.1
ATATGAAGGTTAGCTGGGGTCATTCAGACTAGGC | 3.55
ATCTCTAGGTAAAGATAGTTCAGCGAATGCAAAT | 0.964
TATACAGGGTCAAAGCCCAGAGTACGAATGTCGA | 4.28
TCTGCTAAGTCAACGATGGTCAGCTAATCTGCTA | 0.171
ATATGTAGGTTACATCCGGGTTATTCAGGCTATG | 1.35
CCTATTACTTGACCATAAGGGCAACCGAAGCTCG | 1.61
CCTATTAGTTGACCATAAGGGCGACCGAAGCTCG | 0.951
TCTAGTTGGTCACTGAGGTCACACACGACGGGTA | 4
TCTGCTAGGTCAACGATGGTCAGCTCATCTGCTA | 4.05
AGAATGAGGTTATACGCAGATCAGGGAAGAAAGT | 1.52
TCTATTAGTTGTTTAGGGCAACCGAAACAGCGGA | 1.13
CCCGACAGGTGAAAGGTAACTCAGTCTGGTACGC | 1.09
